The nature of test [1]: A CellTox Green Cytotoxicity Assay to monitor cytotoxicity in HEK293 cells - 32 hour (AID 1224881). Note: nearly all actives have a fitted effect of over 40% in size. Note: potency is the fitted concentration of half-maximal effect. The gist of the method:
(§1)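 Fluorescence intensity, read at 0, 8, 16, 24, 32 and 40 h of compound treatment, reflected dye binding to DNA of dead HEK293 cells; compounds (23 nL, DMSO) were added 5 h after plating cells with reagent.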

A short description of test [2]: A CellTox Green Cytotoxicity Assay to monitor cytotoxicity in HepG2 cells - 0 hour (AID 1224882). Note: nearly all actives have a fitted effect of over 35% in size. The gist of the method:
(§2)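 Using 1536-well format, dye-containing HepG2 suspension was seeded, allowed 5 h at 37 C/5% CO2, dosed by pintool with compounds, positive and negative controls, and imaged for fluorescence across 40 h.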

A short description of test [3]: A CellTox Green Cytotoxicity Assay to monitor cytotoxicity in HepG2 cells - 32 hour (AID 1224883). Note: nearly all actives have a fitted effect of over 50% in size. Note: potency is the fitted concentration of half-maximal effect. Put shortly:
as §2

A short description of test [4]: A CellTox Green Cytotoxicity Assay to monitor cytotoxicity in HEK293 cells - 8 hour (AID 1224884). Note: nearly all actives have a fitted effect of over 35% in size. Put shortly: as §1
Test [5] can be described thus: qHTS RealTime-Glo MT Cell Viability Assay in HepG2 cells - 16 hour (AID 1224885). Note: nearly all actives have a fitted effect of over 50% in size. Note: potency is the fitted concentration of half-maximal effect. Put shortly: (§3)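 Real-time, nonlytic viability: 600 HepG2 cells/well mixed with NanoLuc enzyme plus prosubstrate; 5 h settle, compound (DMSO) added by pintool; luminescence monitored over 40 h at 37 C.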
Background: In qHTS, concentration-response curves come from the screen itself.

Test [6] in a line: qHTS RealTime-Glo MT Cell Viability Assay in HEK293 cells - 24 hour (AID 1224886). Note: nearly all actives have a fitted effect of over 50% in size. Note: potency is the fitted concentration of half-maximal effect. The gist of the method: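 Cells + reagent dispensed (600 cells/well, HEK293) → 5 h at 37 C/5% CO2 → 23 nL compound in DMSO pinned → 40 h at 37 C → luminescence read at 0, 8, 16, 24, 32, 40 h.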
Test [7] can be described thus: qHTS RealTime-Glo MT Cell Viability Assay in HEK293 cells - 8 hour (AID 1224887). Note: nearly all actives have a fitted effect of over 50% in size. Note: potency is the fitted concentration of half-maximal effect. Put shortly:
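Viable HEK293 cells reduce a cell-permeant prosubstrate; the product diffuses out and is consumed by NanoLuc in the medium to give light. Compounds went in after a 5 h incubation and plates were read over the treatment course.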

A short description of test [8]: A CellTox Green Cytotoxicity Assay to monitor cytotoxicity in HEK293 cells - 16 hour (AID 1224888). Note: nearly all actives have a fitted effect of over 35% in size. Put shortly: as §1
Test [9] can be described thus: qHTS RealTime-Glo MT Cell Viability Assay in HepG2 cells - 0 hour (AID 1224889). Note: nearly all actives have a fitted effect of over 50% in size. Put shortly: as §3
Test [10] is described as follows: A CellTox Green Cytotoxicity Assay to monitor cytotoxicity in HepG2 cells - 8 hour (AID 1224890). Note: nearly all actives have a fitted effect of over 45% in size. Put shortly: as §2
Test [11] is described as follows: qHTS assay to identify small molecule antagonists of the estrogen receptor alpha (ER-alpha) signaling pathway using the BG1 cell line in the presence of 0.1 nM 17-beta-estradiol - cell viability counter screen (AID 1259241). Note: nearly all actives have a fitted effect of over 40% in size. The gist of the method:
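Cytotoxicity counter-screen: live-cell protease activity measured by fluorescence (30 min reagent step) in the same wells. Cells were VM7Luc4E2 with endogenous ER-alpha and ERE-driven luciferase, treated 22 hr at 37C alongside 0.1 nM 17beta-estradiol final.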

The nature of test [12]: qHTS assay to identify small molecule antagonists of the androgen receptor (AR) signaling pathway using the MDA cell line in the presence of 0.5 nM R1881 - cell viability counter screen (AID 1259242). Note: nearly all actives have a fitted effect of over 45% in size. Note: potency is the fitted concentration of half-maximal effect. Put shortly: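 Viability of MDA-kb2 cells was multiplexed with the luciferase AR readout; after 16 hr with compounds and R1881 at 0.5 nM final, CellTiter-Fluor fluorescence was recorded.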

Test [13] is described as follows: qHTS assay to identify small molecule HDAC inhibitors (AID 1259364). Note: potency is the fitted concentration of half-maximal effect.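 Note: wild-type HCT-116 cells with endogenous class I/II HDAC activity; nearly all actives have a fitted effect of over 45% in size.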 The gist of the method:
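Read-out: luminescence of HDAC-Glo I/II reagent, 30 min RT, reflecting class I/II deacetylase activity in whole HCT-116 cells pre-exposed 2 h to DMSO-dissolved compounds.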

Test [14] is described as follows: qHTS assay to identify small molecule HDAC inhibitors - cell viability counter screen (AID 1259365). The gist of the method: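 CellTiter-Glo luminescence (30 min, room temperature) reported viability after a 2 h compound exposure at 37 C. Cells: wild-type HCT-116, 1,500 per well, seeded the night before.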
Test [15] in a line: qHTS assay to identify small molecule agonists of the sonic hedgehog signaling (Shh) pathway - cell viability counter screen (AID 1259366). Note: nearly all actives have a fitted effect of over 50% in size. Note: potency is the fitted concentration of half-maximal effect. The gist of the method: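 Cytotoxicity counter screen: CellTiter-Fluor reagent added after 23 h compound exposure, then 1 h at 37C and fluorescence read. Cells were 3T3 Gli1-Luc, seeded 2,000 per well and dosed 4 h post-plating.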
Test [16] can be described thus: qHTS assay to identify small molecule antagonists of the sonic hedgehog signaling (Shh) pathway - cell viability counter screen (AID 1259367). Note: nearly all actives have a fitted effect of over 55% in size. Note: potency is the fitted concentration of half-maximal effect. The gist of the method:
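Seed 3T3 Gli1-Luc cells at 2,000 per well; incubate 4 hr; add compound in DMSO, then conditioned medium; incubate at 37C with 5% CO2; add CellTiter-Fluor after 23 hr; read fluorescence 1 hr later.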

The nature of test [17]: qHTS assay to identify small molecule agonists of the sonic hedgehog signaling (Shh) pathway (AID 1259368; calls by dose curve;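 note: NIH/3T3-derived 3T3Gli1-Luc cells carrying a stable Gli1-driven firefly luciferase reporter; series mostly up to about 92 µM; nearly all actives have a fitted effect of over 15% in size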). The gist of the method: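 A Gli1 transcriptional response element controlled firefly luciferase in 3T3Gli1-Luc cells. Compounds and a positive control were added 4 hr after plating, and cells were incubated a further 24 hr at 37 C before luminescence detection.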
Test [18] addresses Estrogen receptor (Homo sapiens) (UniProt P03372). Put plainly: qHTS assay to identify small molecule antagonists of the estrogen receptor alpha (ER-alpha) signaling pathway using the BG1 cell line in the presence of 0.1 nM 17-beta-estradiol (AID 1259244). Put shortly: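 Estradiol at 0.1 nM (final) stimulates the endogenous ER-alpha of VM7Luc4E2 cells carrying an ERE-driven luciferase; compounds are co-incubated 22 h at 37C and luciferase output quantified by luminescence.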

Molecules are shown by their SMILES. Several values for one entry are separate records, joined by “and”; a condition that tells them apart may be missing. Equal entries are not always repeated. Results filed as inconclusive are left out. Activity calls are given as the source filed them. Unless noted, calls come from the whole dose curve; as a rule, active = well fitted curve in the direction sought with a large enough effect in the repeat runs; inconclusive = weak or mixed curves; inactive = no such curve, though single readings can be large; an effect the other way counts as inactive or inconclusive.

Chain of Estrogen receptor (Homo sapiens) (P03372 whole entry, looked up): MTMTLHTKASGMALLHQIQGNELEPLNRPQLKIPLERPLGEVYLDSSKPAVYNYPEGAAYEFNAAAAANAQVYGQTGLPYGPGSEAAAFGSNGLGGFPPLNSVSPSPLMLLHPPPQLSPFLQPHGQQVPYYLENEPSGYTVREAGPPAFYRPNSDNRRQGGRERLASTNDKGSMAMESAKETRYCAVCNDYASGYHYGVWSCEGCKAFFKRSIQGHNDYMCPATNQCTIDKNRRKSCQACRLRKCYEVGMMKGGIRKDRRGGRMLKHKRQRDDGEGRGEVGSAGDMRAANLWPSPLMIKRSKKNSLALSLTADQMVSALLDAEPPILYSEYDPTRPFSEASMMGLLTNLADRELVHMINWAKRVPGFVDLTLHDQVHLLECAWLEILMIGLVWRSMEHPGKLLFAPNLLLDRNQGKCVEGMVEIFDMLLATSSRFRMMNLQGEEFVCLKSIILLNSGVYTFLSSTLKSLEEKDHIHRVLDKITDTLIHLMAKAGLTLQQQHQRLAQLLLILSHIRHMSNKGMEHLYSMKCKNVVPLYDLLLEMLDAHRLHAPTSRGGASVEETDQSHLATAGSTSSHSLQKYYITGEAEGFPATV

In the case of `CCCCC#N`, the Potency result in test [1], in test [2], in test [3], in [4], in [5] and in test [6] was “inactive” each time. Also, the Potency entry in test [7], in test [8], in test [10], in [11], in [12] and in test [13] was “inactive” in each case. The Potency result in test [14], in [15], in [16] and in test [17] was “inactive” in each case. Also, the outcome in test [9] was inactive.
On to `CC(C)C1(C)N=C(c2ncccc2C(=O)O)NC1=O` (stereo not drawn), for which the Potency result in test [1], in test [2], in [3], in test [4], in [5] and in test [6] was “inactive” in each case. For the same compound, the Potency result in test [7], in [8], in test [10], in [11], in test [12] and in test [13] was “inactive” throughout. The Potency result in test [14], in test [15], in [16] and in [17] was “inactive” in each case. Besides, in test [9], the result was inactive.
In the case of `Nc1cc(Cl)cc(C(=O)O)c1Cl`, the Potency entry in [1], in [2], in test [3], in [4], in test [5] and in test [6] was “inactive” each time. For the same compound, the Potency result in test [7], in test [8], in [10], in [11], in [12] and in test [13] was “inactive” each time. In addition, the Potency entry in test [15], in [16] and in test [17] was “inactive” each time. Besides, in test [9], the result was inactive.
On to `Clc1ccc(Cl)c(Cl)c1`, for which the Potency entry in test [1], in [2], in test [3], in test [4], in test [5] and in [6] was “inactive” in each case. Further, the Potency result in [7], in test [8], in [10], in test [11], in test [12] and in test [13] was “inactive” in each case. Besides, the Potency entry in test [14], in test [15], in test [16] and in [17] was “inactive” in each case. Further, in test [9], the compound was classed as inactive.
On to `CC(C)OC(=O)Cc1ccccc1`, for which the Potency entry in [1], in test [2], in test [3], in test [4], in test [5] and in test [6] was “inactive” in each case. Moreover, the Potency result in [7], in [8], in test [10], in test [11], in test [12] and in [13] was “inactive” in each case. The Potency result in [14], in test [15], in [16] and in test [17] was “inactive” each time. The call in [9] was inactive.
As to `CCCCNC(=O)OCC#CI`, the Potency is 54.9 µM (active) in [1]; 54.9 µM (active) in test [3]; 10.9 µM (active) and 4.9 µM (active) in [5]; 21.8 µM (active) and 21.9 µM (active) in test [6]; 24.5 µM (active) in test [7]; 60.8 µM (active) in [12]. For the same compound, the Potency in test [18] is 12.1 µM (active) and 48.6 µM (active); in [15] it was 60.8 µM (active) and 30.6 µM (active); in test [16], 54.2 µM (active) and 61.1 µM (active). Besides, the Potency result in test [2], in test [4], in test [8], in [10], in test [13] and in [14] was “inactive” each time. For the same compound, the Potency result in [17] is “inactive”.
In the case of `CCOc1cccc(C2(N3CCN(c4ccccc4)CC3)CCC(C)CC2)c1` (stereo not drawn), the Potency entry in test [1], in [2], in test [3], in [4], in test [5] and in [6] was “inactive” throughout. Also, the Potency entry in test [7], in [8], in test [10], in test [11], in test [12] and in test [13] was “inactive” each time. For the same compound, the Potency entry in [14], in test [15], in test [16] and in [17] was “inactive” each time. Moreover, in test [9], the outcome was inactive.
As for `CC(C)c1ccc(NC(=O)N(C)C)cc1`, the Potency entry in [1], in test [2], in test [3], in [4], in test [5] and in test [6] was “inactive” throughout. The Potency entry in [7], in test [8], in test [10], in [11], in [12] and in [15] was “inactive” each time. Moreover, the Potency entry in test [16] and in [17] was “inactive” throughout. Moreover, the compound was classed as inactive in test [9]. The Potency in [13] is 24.3 µM (active).

(Values after PubChem BioAssay (Tox21).)
